Hits are enriched below; roughly 9.9% of the tested compounds scored in any of these assays.
SW480 rerep – induces DNA re-replication in SW480 colon adenocarcinoma cells | SW480 DNA re-replication, Hoechst DNA content imaging, 48 h | Potency, µM (highest dose often 46.1 µM), without a hit: at the highest dose re-replication activation, most hits filed as activators | hit rate 1.8% among 340,000 | AID 624297; note: potency is the fitted concentration of half-maximal effect; % of control where 0% means no effect; nearly all actives have a fitted effect of over 55% in size
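DNA re-replication was detected as more nuclei of elevated Hoechst intensity after 48 hr exposure to compound (23 nL pinned per well of 250 cells).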
MCF10A rerep – induces DNA re-replication in MCF 10a normal breast cells; hit rate 2.9% among 350,000; MCF 10A DNA re-replication, Hoechst nuclear intensity, 48 h; AID 624296; Potency, µM (highest dose often 46.1 µM), for inactives: at the highest dose activity, positive = re-replication, most hits filed as activators; note: potency is the fitted concentration of half-maximal effect; % of control where 0% means no effect; nearly all actives have a fitted effect of over 50% in size
KB-3-1 cytotox – kills parental KB-3-1 adenocarcinoma cells | hit rate 1.4% among 400,000 | Potency, µM (highest dose often 46.1 µM), actives largely listed as cytotoxic | KB-3-1 viability, CellTiter-Glo ATP luminescence, 72 h; note: potency is the fitted concentration of half-maximal effect; % is set by controls: 0 for no effect and ±100 for the full control effect; nearly all actives have a fitted effect of over 60% in size
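Parental KB-3-1 viability, qHTS format: 72 h compound exposure, 37 °C; CellTiter-Glo; media-only wells and DMSO plates as controls; concentration-effect fits on corrected data.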
KB-V1 cytotox – KB-V1 MDR subline cytotoxicity; hit rate 3.4% among 400,000; KB-V1 MDR cells viability, CellTiter-Glo, 72 h; AID 1347076; Potency, µM (series often up to 46.1 µM), actives largely listed as cytotoxic; note: potency is the fitted concentration of half-maximal effect; % is set by controls: 0 for no effect and ±100 for the full control effect; nearly all actives have a fitted effect of over 60% in size
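KB-V1 cells (P-gp-expressing MDR subline of KB-3-1) in phenol-red-free DMEM with 10% FBS were exposed to library compounds over a concentration series for 72 h at 37 degrees C. Viability read by CellTiter-Glo luminescence; concentration-effect curves fitted after normalization.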
IL-1B inflam inh – inflammasome signaling inhibition, IL-1 beta readout; THP-1 LPS/ATP IL-1B secretion, AlphaLISA, 16 h; stronger effect = lower value; hit rate 4.7% among 360,000; activity change, % at 57.5 µM; in the data active = activity change below about -50%; inconclusive = mostly about -30% to -49%; note: % is set by controls: 0 for no effect and ±100 for the full control effect
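Secreted IL-1B measured by AlphaLISA bead assay after 16 h compound exposure of THP-1 cells; compounds (final up to 57.5 uM) added 1 h before LPS (250 ng/mL) and ATP (1.25 mM) stimulation; lower signal means less secretion.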
The depositor's hits bear a star; i = inactive; ? = inconclusive; . = no result shown; [ ] = remark or other dose. Unless noted, calls come from the whole dose curve; as a rule, active = well fitted curve in the direction sought with a large enough effect; inconclusive = small, poorly fitted or top-dose-only effect, or another doubt; inactive = no such curve, though single readings can be large; an effect the other way counts as inactive or inconclusive.

SMILES	SW480 rerep	MCF10A rerep	KB-3-1 cytotox	KB-V1 cytotox	IL-1B inflam inh
CCC(C)NS(=O)(=O)c1ccc(NC(=O)C(Sc2ccccc2)c2ccccc2)cc1 (stereo unspecified)	?	?	?	16.4µM*	-54.4*
COc1ccccc1NNC(=O)c1cccnc1Oc1ccccc1	-50.3%	-17.0%	i	i	.
Cc1nc2ncccn2c1-c1csc(Nc2ccc(O)cc2)n1	8.2%	28.0%	14.6µM*	i	-27.9
CCN(C(=O)COC(=O)/C=C/c1ccco1)c1c(N)n(Cc2ccccc2)c(=O)[nH]c1=O	-3.8%	-6.2%	i	i	-4.5
Cc1ccc(-c2cc(C(=O)NCCCN3CCOCC3)c3ccccc3n2)cc1C	0.5%	-0.9%	i	i	-10.3
CCN1C(=O)[C@@H]2Cc3c([nH]c4ccccc34)C(c3ccc(OC)cc3)N2C1=S (stereo partly specified)	?	20.6µM*	?	?	-9.9
Cc1cc(F)cc(-c2cc(C(=O)NCc3ccccn3)[nH]n2)c1	.	.	i	i	-86.1*
O=C(Nc1nccs1)c1ccc(COc2c(F)c(F)cc(F)c2F)cc1	?	2.7%	?	i	-4.8
N#Cc1sc2nccc(Nc3ccccc3)c2c1N	23.1µM*	?	i	i	93.0
CCN(CC)S(=O)(=O)c1cccc(C(=O)Nc2ccccc2C(=O)Nc2ccc(OC)cc2)c1	.	.	i	?	.
CCn1nc(C)c([N+](=O)[O-])c1C(=O)NNC(=O)c1ccc(Cl)cc1	-6.6%[9.22 µM]	?	i	i	-13.1
CCOc1ccc2nc(C)cc(Nc3ccc4c(c3)OCCO4)c2c1	?	25.4%	?	?	-99.6*
CC1NC(=O)NC1CCCCC(=O)O (stereo unspecified)	-6.2%	9.2%	i	i	7.4
COC(=O)c1nn(-c2ccc(OC)cc2)ccc1=O	0.6%	-2.2%	i	i	-5.8
CC(C)(C)N(NC(=O)c1ccccc1)C(=O)c1ccc(C(=O)N(NC(=O)c2ccccc2)C(C)(C)C)cc1	-80.0%	-0.4%	i	i	13.4
Cc1ccc(CC(=O)NCc2ccc(Cl)cc2)cc1	0.92µM*	7.31µM*	i	?	33.2
CC(C)c1ccc(NC(=O)COC(=O)c2nn(C)c(=O)c3ccccc23)cc1	0.3%	6.4%	i	i	-5.9
CNC(=O)COC(=O)/C=C/c1nc2ccccc2s1	?	0.651µM*	i	i	-29.3
COc1ccccc1CC(Cc1nc2ccccc2[nH]1)c1nc2ccccc2[nH]1 (stereo unspecified)	13.8%	?	i	i	-25.9
O=C1NC(=Nc2cccnc2)S/C1=C\c1cccc(F)c1	-1.6%	?	i	i	33.4
CCN(CC)C(=O)/C(=C\c1cccc([N+](=O)[O-])c1)NC(=O)c1ccco1	-120.6%	-16.8%	i	13µM*	5.2
CCOc1ccc(NC(=O)CN2CCN(C3CCCCC3)C(=O)C2=O)cc1	.	.	i	i	.
N#Cc1c2ccc(OCC(=O)NCc3ccco3)cc2n2ccccc12	?	2.3%	i	i	-18.0
CCOc1cc(CNC(C)(C)CO)cc(Br)c1OCc1ccc(Cl)cc1Cl	28.1%	6.51µM*	i	?	?
COc1ccc(C(=O)Nc2nnc(-c3cccs3)s2)cc1	?	?	5.17µM*	?	33.1
SMILES	SW480 rerep	MCF10A rerep	KB-3-1 cytotox	KB-V1 cytotox	IL-1B inflam inh
CCCn1c(=O)c(C(=O)NCCc2ccc(OC)c(OC)c2)c(O)c2ccccc21	-4.0%	1.03µM*	i	i	14.5
COC(=O)NCC(c1ccco1)N1CCN(c2ccccc2)CC1 (stereo unspecified)	5.4%	-0.4%	i	i	-6.7
CC1CCCN(CCCNC(=O)c2ccc3c(c2)N(Cc2ccc(F)cc2)C(=O)c2ccccc2S3=O)C1 (stereo unspecified)	20.6µM*	1.7%	i	i	-58.5*
Cc1ccc2cc(C#N)c(NCc3ccccc3)nc2c1	?	9.2µM*	i	i	0.0
Cc1cc(C)c(C(=O)COC(=O)c2cc([N+](=O)[O-])ccc2N2CCOCC2)cc1C	-2.7%	4.2%	i	18.4µM*	0.0
Cc1cccc(NC(=O)c2nc[nH]c2C(=O)N[C@@H](CC(C)C)C(=O)OC(C)(C)C)c1	27.7%[9.22 µM]	?	11.6µM*	?	?
NC(=O)c1cc[n+](CC(=O)NC(=O)Nc2ccccc2)cc1	-12.6%	2.3%	i	i	24.3
O=C(NCc1cccnc1)C1CC(c2cccc(Br)c2)=NO1 (stereo unspecified)	?	5.8µM*	?	i	71.6
COC(=O)c1c(NC(=O)/C=C/C(=O)O)sc(Cc2ccccc2)c1C	?	14.6µM*	?	?	-110.9*
CCOc1ccc(S(=O)(=O)N(CC)CC)cc1NC(=O)CSCc1c(C)noc1C	4.2%	-1.4%	i	7.31µM*	-26.1
COc1ccc(N2CCN(C(=O)CSc3nnc(NC(=O)C4CC4)s3)CC2)cc1	-2.4%	0.8%	i	i	12.6
CC(C)COc1ccc(/C(=N/O)c2ccccc2)cc1	-0.5%	-1.2%	i	i	-78.9*
CCc1noc(C)c1C(=O)NNC(=O)c1ccc(N(CC)CC)cc1	-2.8%	13.2%	i	i	-2.6
COc1ccc(C2=NOC(C(=O)NCc3ccco3)C2)cc1 (stereo unspecified)	18.4µM*	6.51µM*	13µM*	7.31µM*	15.2
Nc1nc(-c2cc(O)ccc2[N+](=O)[O-])cc(-c2ccccc2)c1[N+](=O)[O-]	23.1µM*	1.84µM*	i	i	2.4
Cc1ccc(NC(=O)CCC(=O)N2Cc3ccccc3Oc3ncccc32)cc1F	.	.	i	i	.
Cc1ccccc1OCC(=O)N1CCCc2ccccc21	-1.9%	0.6%	i	i	7.8
COc1ccc2nc(C)cc(N/N=C/c3cccc(OC)c3O)c2c1	?	?	i	?	-98.6*
COc1ccc(NC(=O)Cc2ccsc2)cc1S(=O)(=O)N1CCOCC1	-8.0%	-9.3%	i	i	-8.6
COc1ccccc1N1CCN(C(=S)Nc2ccc3nc(N4CCOCC4)cc(C)c3c2)CC1	?	?	i	i	-168.4*
Cc1nc(N2CCN(Cc3ccc4c(c3)OCO4)CC2)c2oc3ccccc3c2n1	?	11.6µM*	?	?	?
O=C(Cc1ccc(NC(=O)N2CCSc3ncccc32)cc1)NCCc1ccccc1	.	.	i	i	.
Nc1c2c(nc3cccc(Cl)c13)N(c1ccccc1)CC2	3.2%	15.7%	i	i	23.5
